Data on 38 compounds can be found in PubChem BioAssay AID489008 (National Center for Advancing Translational Sciences (NCATS), 2010).

Inconclusive results are not listed. Active and inactive are the calls of the source. Calls come from the whole dose curve; as a rule, active = well fitted inhibition curve with a large enough effect; inconclusive = small, poorly fitted or top-dose-only effect; inactive = flat fitted curve, though single readings scatter.
Potency is the fitted concentration of half-maximal effect.

Ferritin light chain (Equus caballus), sequence (P02791 2-175 limits assumed): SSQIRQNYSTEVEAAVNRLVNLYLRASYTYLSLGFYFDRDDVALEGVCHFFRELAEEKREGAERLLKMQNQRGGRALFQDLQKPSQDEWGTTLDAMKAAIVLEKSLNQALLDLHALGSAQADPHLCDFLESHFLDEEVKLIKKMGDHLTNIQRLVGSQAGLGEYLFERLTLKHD

The target in the assay is Ferritin light chain (Equus caballus) (UniProt P02791). In words: Confirmation Assay for Identification of Novel General Anesthetics. Note: nearly all actives have a fitted effect of over 40% in size. Particulars: apoferritin 1-aminoanthracene fluorescence displacement. Summed up:
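Horse apoferritin (10 uM) pre-loaded with 1-AMA (50% saturated, PBS) exposed to compounds 10 min at room temperature; loss of 1-AMA fluorescence (380/535 nm) scaled between free and bound ligand, curves fitted with Hill equation.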
As for `CC1Cc2ccccc2N1C(=O)CSC1=NCCS1` (stereo not drawn), the Potency is 10 µM (active).
Under `Fc1ccc(NCc2ccccc2F)cc1Cl` stands 14.1 µM (active); under `Cc1ccc(NC(=O)N2CCCCCC2)cc1`, 12.6 µM (active); under `Cc1ccc(OCc2cc(C(=O)NC3CCc4ccccc43)no2)cn1` (stereo not drawn), 17.8 µM (active).
For `Cc1ccc(C(=O)N2CCCc3ccccc32)c(F)c1F`, the Potency was 22.4 µM (active).
Under `CC(Nc1ccccc1)c1cccnc1` (stereo not drawn) stands 15.8 µM (active); under `CCN(C(=O)c1ccco1)C1C2CC3CC(C2)CC1C3` (stereo not drawn), 14.1 µM (active); under `O=S1(=O)CCOCCCN1Cc1ccccc1Br`, 12.6 µM (active).
To `Oc1ccc(C2C[C@H]3CC[C@@H]2C3)cc1O` (stereo partly drawn) belongs 7.08 µM (active); to `Nc1c(C(=O)NCc2ccccc2)nnn1Cc1cccc(Cl)c1`, 3.98 µM (active).
To `O=C(CCC1CCCCC1)Nc1nncs1` belongs 15.8 µM (active); to `c1cnc(NC2C3CC4CC(C3)CC2C4)nc1` (stereo not drawn), 6.31 µM (active); to `Cc1ccccc1Nc1cccc2nonc12`, 20 µM (active).
As to `CC(C)(C)c1ccc(OCCC(=O)NC2=NCCS2)cc1`, the Potency is 20 µM (active).
To `CNc1nc(C23CC4CC(CC(C4)C2)C3)cs1` belongs 15.8 µM (active).
Take `CCC1CCCCN1S(=O)(=O)Cc1ccccc1Cl` (stereo not drawn): the Potency was 15.8 µM (active).
Under `Nc1nnc(SCc2ccccc2Cl)s1` stands 14.1 µM (active); under `CC(=O)Nc1ccc(NCc2ccc(C)s2)cc1`, 17.8 µM (active); under `O=C(CSCCO)Nc1ccc(C2CCCCC2)cc1`, 20 µM (active).
To `O=C(CSc1ccccc1)N1CCc2ccccc21` belongs 20 µM (active).
To `Cc1ccc(NC(=O)N2CCCCCC2)c(C)c1` belongs 15.8 µM (active); to `CN(C)CC(=O)Nc1ccc(Oc2ccc(Cl)cc2)cc1`, 28.2 µM (active); to `O=C1CCCCCCC1Sc1ccccc1[N+](=O)[O-]` (stereo not drawn), 7.94 µM (active).
For the compound `O=C(O)Cc1csc(Nc2cccc(Cl)c2)n1`, the Potency is 12.6 µM (active).
For the compound `O=C(COC(=O)CC1CC2CCC1C2)NC(=O)NCc1ccco1` (stereo not drawn), the Potency is 22.4 µM (active).
Turning to `CCOC(=O)c1c(C(C)(C)C)oc2ccc(O)cc12`, the Potency is 39.8 µM (active).
To `O=C(Cn1sc2ccccc2c1=O)NC12CC3CC(CC(C3)C1)C2` belongs 15.8 µM (active); to `Cc1ccc(C(=S)N2CCCCCC2)cc1`, 28.2 µM (active); to `Cc1ccc(NC2CCCN(C(=O)c3cccs3)C2)cc1C` (stereo not drawn), 15.8 µM (active).
Under `CC(C)c1ccccc1OCC(=O)N1CCCCCCC1` stands 11.2 µM (active).
To `CC(=O)Nc1ncc(Cc2cc(Cl)ccc2Cl)s1` belongs 15.8 µM (active); to `CC1Cc2ccccc2N1C(=O)CSc1ccccc1` (stereo not drawn), 14.1 µM (active); to `CCc1ccc(NC(=O)C2(C)Cc3ccccc3C(=O)O2)cc1` (stereo not drawn), 31.6 µM (active).
As to `Cc1ccccc1OCC(=O)N1CCCc2ccccc21`, the Potency was 17.8 µM (active).
To `Fc1cnc(Cl)nc1NC1CCCCC1` belongs 12.6 µM (active); to `Cc1ccc(-c2ccc(=O)n(CC(=O)NCc3ccco3)n2)cc1`, 11.2 µM (active).
Under `CC1CCCCC1NC(=O)Cn1nc(-c2ccccc2)ccc1=O` (stereo not drawn) stands 7.08 µM (active); under `N#CC(Nc1ccccc1)c1ccccc1OCc1ccccc1` (stereo not drawn), 35.5 µM (active).
